Test results reported in PubChem BioAssay.

How the values were obtained:
[1] = tested on: Human papillomavirus type 1a protein E7 (residues 44-93); assay: HPV1a E7 fragment binders on microarrays, primary screen, biochemical, small-molecule microarray, residues 44-93, 635 nm fluorescence (AID 1108); settings: small-molecule microarray binding, fluorescence 635 nm; higher = more signal;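 note: E7 fragment applied at 1 µg/mL in TBST for 1 h at 4 C; score combines spot fluorescence with its signal to noise ratio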
[2] = modulators of HCV replicon luciferase signal, primary screen, HCV replication inhibitor project, Huh7 cells, luciferase reporter (AID 1109); settings: 48 h, higher = more signal;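 note: huh7 hepatoma cells harbouring a luciferase neomycin HCV replicon reporter; luciferase luminescence as measure of HCV replicon replication; test concentration not given here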
[3] = target: Left-right determination factor 2 (Homo sapiens) (UniProt O00292); assay: LEFTY2 binders on small-molecule microarrays, primary screen, biochemical, small-molecule microarray, 635 nm fluorescence scan (AID 1110); settings: LEFTY2 binding, higher = more signal
Sequence of Left-right determination factor 2 (Homo sapiens) (O00292 whole entry, looked up): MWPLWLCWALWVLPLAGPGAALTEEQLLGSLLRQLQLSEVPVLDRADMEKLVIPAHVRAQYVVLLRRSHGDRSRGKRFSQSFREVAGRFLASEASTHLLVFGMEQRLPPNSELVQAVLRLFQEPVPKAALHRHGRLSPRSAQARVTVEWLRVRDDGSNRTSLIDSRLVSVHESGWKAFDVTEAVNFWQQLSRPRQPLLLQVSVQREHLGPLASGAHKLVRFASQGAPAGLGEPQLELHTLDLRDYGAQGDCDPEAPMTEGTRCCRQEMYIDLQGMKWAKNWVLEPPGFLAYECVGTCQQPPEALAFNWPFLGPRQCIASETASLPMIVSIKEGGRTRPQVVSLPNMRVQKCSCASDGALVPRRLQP

[4] = target: Calmodulin-1 (Homo sapiens) (UniProt P0DP23); assay: CALM1 binders on microarrays, EGTA buffer, profiling panel, biochemical, small-molecule microarray, Cy5-labelled CALM1 (AID 1111); settings: Cy5-CALM1 binding fluorescence, higher = more signal;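 note: labelled calmodulin applied in Tris saline Tween buffer holding calcium plus EGTA and DTT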
[5] = target: Calmodulin-1 (Homo sapiens) (UniProt P0DP23); assay: calcium-bound CALM1 binders on microarrays, profiling panel, artefact control for SMM control-protein annotation, biochemical, small-molecule microarray, Cy5-labelled CALM1, plus calcium (AID 1112); settings: Cy5-CALM1 binding fluorescence, higher = more signal;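 note: score merges spot fluorescence with signal to noise from triplicate slides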
[6] = small-molecule microarray binders of probe aWnt5a, primary screen, biochemical, biotinylated probe, 635/667 nm fluorescence (AID 1113); settings: higher = more signal;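 note: score merges 667 nm fluorescence intensity with signal-to-noise per printed feature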
[7] = small-molecule microarray binders of probe aShh, primary screen, biochemical, biotinylated probe, 635/667 nm fluorescence (AID 1114); settings: higher = more signal;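 note: probe is biotin-labelled aShh protein from a stem cell growth factor screen; measures binding of labelled protein to compounds printed on the slide; score merges feature fluorescence at 667 nm with signal-to-noise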
[8] = small-molecule microarray binders of probe aNog, primary screen, biochemical, biotinylated probe, 635/667 nm fluorescence (AID 1115); settings: higher = more signal;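 note: probe is biotinylated aNog protein used at 0.15 µg/mL for 1 h at 4 C; z-score combines 667 nm fluorescence of each spot with its signal to noise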
[9] = target: Torsin-1A-interacting protein 1 (Homo sapiens) (UniProt Q5JTV8); assay: LAP1 binders from COS7 cell lysate, primary screen, small-molecule microarray, 635/667 nm fluorescence (AID 1116); settings: COS7-hLAP1 lysate binding, 635 nm fluorescence, higher = more signal
Sequence of Torsin-1A-interacting protein 1 (Homo sapiens) (Q5JTV8 whole entry, looked up): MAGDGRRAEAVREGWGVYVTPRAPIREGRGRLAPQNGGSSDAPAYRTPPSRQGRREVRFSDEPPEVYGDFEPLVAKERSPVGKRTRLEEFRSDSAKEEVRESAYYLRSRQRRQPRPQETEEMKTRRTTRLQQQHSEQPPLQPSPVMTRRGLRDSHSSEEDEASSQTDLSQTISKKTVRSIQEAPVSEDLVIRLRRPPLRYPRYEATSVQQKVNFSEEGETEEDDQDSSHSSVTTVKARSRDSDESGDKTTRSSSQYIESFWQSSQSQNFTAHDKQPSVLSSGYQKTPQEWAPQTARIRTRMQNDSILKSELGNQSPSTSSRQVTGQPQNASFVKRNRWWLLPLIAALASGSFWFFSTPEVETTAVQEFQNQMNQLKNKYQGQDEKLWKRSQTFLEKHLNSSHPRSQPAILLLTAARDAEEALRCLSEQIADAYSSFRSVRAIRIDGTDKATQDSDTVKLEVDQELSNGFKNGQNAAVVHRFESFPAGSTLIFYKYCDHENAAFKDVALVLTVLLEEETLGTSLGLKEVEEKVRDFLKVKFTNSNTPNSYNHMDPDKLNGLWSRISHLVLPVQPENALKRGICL

[10] = target: Alpha-bungarotoxin (Bungarus multicinctus) (UniProt P60615); assay: alpha-bungarotoxin binders on microarray, profiling panel, artefact control for SMM control protein annotation, biochemical, small-molecule microarray, Alexa647 label, 635/667 nm fluorescence (AID 1117); settings: alpha-BTX-A647 binding fluorescence, higher = more signal
Sequence of Alpha-bungarotoxin (Bungarus multicinctus) (P60615 whole entry, looked up): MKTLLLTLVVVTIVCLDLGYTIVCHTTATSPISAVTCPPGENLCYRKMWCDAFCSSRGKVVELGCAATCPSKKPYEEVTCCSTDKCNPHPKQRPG

COC(=O)C[C@H]1O[C@]2(C(=O)N(C)c3ccccc32)[C@@H](C)[C@@H]1[Si](C)(C)c1ccccc1 gave a composite z-score [1] of 0.623, a z-score [2] of -2.1 and a composite z-score [3] of 0.469. For the same molecule, the composite z-score [4] was -0.0495, the composite z-score [5] was -0.401 and the composite z-score [6] was -0.124. The composite z-score [7] was 0.318, the composite z-score [8] was -0.0446 and the composite z-score [9] was 0.0282. For the same molecule, the composite z-score [10] was 0.586.

For CC(C)C[C@H]1NC(=O)CNC(=O)[C@@]23C(=O)N[C@@H](Cc4ccccc4)C2[C@H](C)[C@@]2(C)O[C@H]2C3/C=C/C/C=C\CNC1=O (stereo not given in full), the composite z-score [1] was 0.0774, the z-score [2] was 0.238 and the composite z-score [3] was 0.715. It also gave a composite z-score [4] of -0.322, a composite z-score [5] of -0.833 and a composite z-score [6] of -0.169. For the same molecule, the composite z-score [7] was -0.221, the composite z-score [8] was -0.0315 and the composite z-score [9] was -0.0248. It also gave a composite z-score [10] of -0.188.

CCOC(=O)C1=CC[C@@H](c2ccccc2)N(S(=O)(=O)c2ccc(C)cc2)[C@@H]1C#N showed a composite z-score [1] of 1.32, a z-score [2] of -1.72 and a composite z-score [3] of 0.0775. It also gave a composite z-score [4] of 1.2, a composite z-score [5] of 0.325 and a composite z-score [6] of 0.0438. It also gave a composite z-score [7] of 0.14, a composite z-score [8] of 0.404 and a composite z-score [9] of 0.349. The composite z-score [10] was 0.786.

OCCCc1cc[n+](Cc2cc3c(cc2Br)OCO3)cc1 showed a composite z-score [1] of -0.945, a z-score [2] of 1.05 and a composite z-score [3] of -1.12. It also gave a composite z-score [4] of -1.81, a composite z-score [5] of 0.172 and a composite z-score [6] of -0.147. It also gave a composite z-score [7] of -0.207, a composite z-score [8] of -0.172 and a composite z-score [9] of -0.81. For the same molecule, the composite z-score [10] was -2.04.

Work on COCCCNC(=O)[C@]1(Cc2ccccc2CN=[N+]=[N-])N=C(c2ccc(OCCCO)cc2)O[C@@H]1c1ccccc1N=[N+]=[N-] yielded a composite z-score [1] of 0.693, a z-score [2] of -2.06 and a composite z-score [3] of -0.581. The composite z-score [4] was 1.27, the composite z-score [5] was 1.18 and the composite z-score [6] was 0.133. For the same molecule, the composite z-score [7] was 1.16, the composite z-score [8] was 0.467 and the composite z-score [9] was 0.939. The composite z-score [10] was 2.35.

COC(=O)[C@@]1(Cc2ccc(F)cc2)[C@H]2c3cc(C(=O)N(C)C)n(CCF)c3C[C@H]2CN1C(=O)c1ccccc1 gave a composite z-score [1] of -0.999, a z-score [2] of -1.38 and a composite z-score [3] of -0.0571. For the same molecule, the composite z-score [4] was 0.838, the composite z-score [5] was 0.55 and the composite z-score [6] was 0.0657. For the same molecule, the composite z-score [7] was 0.337, the composite z-score [8] was 0.787 and the composite z-score [9] was 0.163. For the same molecule, the composite z-score [10] was 0.3.

Work on O=C1C2C=CC(C(O)c3ccccn3)N(Nc3ccc([N+](=O)[O-])cc3)C2C(=O)N1c1ccccc1 (stereo not given) yielded a composite z-score [1] of 0.0529, a z-score [2] of -0.35 and a composite z-score [3] of 0.335. For the same molecule, the composite z-score [4] was 2.02, the composite z-score [5] was 0.897 and the composite z-score [6] was -0.0799. The composite z-score [7] was 0.184, the composite z-score [8] was 0.479 and the composite z-score [9] was 0.958. It also gave a composite z-score [10] of 1.11.

In the case of NCCCCCCNC(=O)[C@@H]1C[C@@H]2C(=O)NCC(=O)N2[C@@H]1c1cccc(OCCO)c1, the composite z-score [1] is reported as 1.3, the z-score [2] is reported as -0.453 and the composite z-score [3] is reported as 1.09. For the same molecule, the composite z-score [4] was -0.115, the composite z-score [5] was 0.293 and the composite z-score [6] was 0.14. It also gave a composite z-score [7] of 0.0639, a composite z-score [8] of -0.077 and a composite z-score [9] of 0.95. For the same molecule, the composite z-score [10] was 0.872.

In the case of COC(=O)[C@@]1(Cc2ccc(OC)cc2)[C@@H]2[C@@H](CC(=O)[C@H]2CC(=O)C(=O)N(C)C)CN1C(=O)c1ccccc1, the composite z-score [1] is reported as 1.42, the z-score [2] is reported as -2.35 and the composite z-score [3] is reported as 0.243. For the same molecule, the composite z-score [4] was 2.66, the composite z-score [5] was 1.51 and the composite z-score [6] was 0.346. It also gave a composite z-score [7] of 2.46, a composite z-score [8] of 0.899 and a composite z-score [9] of 1.51. It also gave a composite z-score [10] of 1.67.

Work on CCCNC(=O)[C@@]1(Sc2ccc(C)cc2)CC(=O)N(Cc2cc(C(F)(F)F)cc(C(F)(F)F)c2)[C@@H]1c1ccc(CO)cc1 yielded a composite z-score [1] of 0.156, a z-score [2] of -1.83 and a composite z-score [3] of -0.272. For the same molecule, the composite z-score [4] was -0.159, the composite z-score [5] was 0.441 and the composite z-score [6] was -0.0944. It also gave a composite z-score [7] of -0.291, a composite z-score [8] of -0.164 and a composite z-score [9] of 0.443. It also gave a composite z-score [10] of 0.0468.

Work on COc1ccc(NN2C(C(O)c3ccc(F)cc3)C=CC3C(=O)N(C4CCCCC4)C(=O)C32)cc1 (stereo not given) yielded a composite z-score [1] of 1.44, a z-score [2] of -0.502 and a composite z-score [3] of 0.14. The composite z-score [4] was 1.08, the composite z-score [5] was 0.722 and the composite z-score [6] was 0.0919. It also gave a composite z-score [7] of 0.108, a composite z-score [8] of 1.03 and a composite z-score [9] of 0.297. For the same molecule, the composite z-score [10] was 1.37.

With COc1ccc(-c2cc3c(c(CCc4ccccc4)n2)[Si](C(C)C)(C(C)C)O[C@H]3c2ccccc2)cn1 the composite z-score [1] was -0.38, the z-score [2] was -1.8 and the composite z-score [3] was 0.0069. The composite z-score [4] was -0.0526, the composite z-score [5] was -0.517 and the composite z-score [6] was -0.12. The composite z-score [7] was -0.0192, the composite z-score [8] was -0.158 and the composite z-score [9] was -0.309. It also gave a composite z-score [10] of 0.31.

Cc1ccc(S[C@]2(C(=O)NCCN3CCOCC3)CC(=O)N(C(C)C)[C@@H]2c2ccc(CO)cc2I)cc1 gave a composite z-score [1] of 0.89, a z-score [2] of -2.32 and a composite z-score [3] of -0.532. For the same molecule, the composite z-score [4] was -1.17, the composite z-score [5] was -0.693 and the composite z-score [6] was -0.154. It also gave a composite z-score [7] of -0.138, a composite z-score [8] of -0.119 and a composite z-score [9] of 0.974. It also gave a composite z-score [10] of -1.08.

For C=CCNC(=O)[C@H]1[C@@H]2C(=O)O[C@@H](c3ccccc3)[C@@H](c3ccccc3)N2[C@@H](c2ccc(O)cc2)[C@]12C(=O)N(C(=O)OCCOC)c1ccc(C#Cc3ccc(OC)cc3)cc12, the composite z-score [1] was 1.33, the z-score [2] was -1.09 and the composite z-score [3] was 0.254. The composite z-score [4] was 1.38, the composite z-score [5] was -0.0807 and the composite z-score [6] was -0.001. The composite z-score [7] was 0.229, the composite z-score [8] was -0.477 and the composite z-score [9] was 0.42. For the same molecule, the composite z-score [10] was 0.286.

CCCC[C@@H](O)C1=C(C)Cn2c(=O)n(-c3ccccc3)c(=O)n2[C@H]1CO showed a composite z-score [1] of -0.867, a z-score [2] of 0.384 and a composite z-score [3] of 0.0031. It also gave a composite z-score [4] of -0.737, a composite z-score [5] of -0.122 and a composite z-score [6] of -0.117. It also gave a composite z-score [7] of -0.221, a composite z-score [8] of 0.115 and a composite z-score [9] of 0.105. The composite z-score [10] was -0.409.

In the case of COc1ccc(CCNC(=O)[C@@]2(c3ccc([N+](=O)[O-])cc3)CC(=O)N(C3CCCCC3)[C@@H]2c2ccc(CO)cc2I)cc1, the composite z-score [1] is reported as 0.535, the z-score [2] is reported as -2.57 and the composite z-score [3] is reported as 0.497. It also gave a composite z-score [4] of 0.529, a composite z-score [5] of 0.113 and a composite z-score [6] of -0.0643. The composite z-score [7] was 0.108, the composite z-score [8] was 0.639 and the composite z-score [9] was 0.733. The composite z-score [10] was 0.201.

With CCCCN1CC=CC23O[C@@H]4/C=C\CCC(C)OC(=O)C4[C@H]2C(=O)N(CCO)[C@@H]3C1=O (stereo not given in full) the composite z-score [1] was -0.391, the z-score [2] was -0.58 and the composite z-score [3] was -0.99. The composite z-score [4] was -0.896, the composite z-score [5] was -0.272 and the composite z-score [6] was -0.171. The composite z-score [7] was -0.2, the composite z-score [8] was 0.171 and the composite z-score [9] was 3.55. It also gave a composite z-score [10] of -0.238.

CCCCC(=C=CC[C@@H](O)c1ccccc1OCCO)C[C@@H](O)c1ccccn1 showed a composite z-score [1] of 0.361, a z-score [2] of -1.61 and a composite z-score [3] of -0.139. The composite z-score [4] was -0.408, the composite z-score [5] was -0.669 and the composite z-score [6] was -0.113. It also gave a composite z-score [7] of -0.0904, a composite z-score [8] of -0.108 and a composite z-score [9] of -0.194. The composite z-score [10] was 0.888.
